KB-3-1 tox: KB-3-1 parental cell cytotoxicity; KB-3-1 viability, CellTiter-Glo ATP luminescence, 72 h; Potency, µM (doses to about 46.1 µM), hits mostly cytotoxic; 400,000 compounds, 1.4% hits; further: potency means the concentration at half of the fitted maximal effect; nearly all actives have a fitted effect of over 60% in size
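Parental KB-3-1 adenocarcinoma cells in phenol-red-free DMEM with 10% FBS were pin-treated with compounds at several concentrations, incubated 72 h at 37 °C, and viability read by CellTiter-Glo luminescence; concentration-effect curves were fitted after normalization.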
KB-V1 cytotox: kills drug-selected multidrug resistant KB-V1 cells. KB-V1 MDR cells viability, CellTiter-Glo, 72 h. Potency, µM (top dose mostly 46.1 µM), actives largely listed as cytotoxic. 400,000 compounds, 3.4% hits. AID 1347076; further: potency means the concentration at half of the fitted maximal effect; nearly all actives have a fitted effect of over 60% in size
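qHTS viability screen in drug-selected KB-V1 MDR cells: 72 h compound treatment at 37 degrees C, ATP luminescence end point.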
HT1080 IDH1KD tx: HT-1080 IDH1 knockdown cell toxicity (counter line) | HT-1080 IDH1 knockdown viability, ATP luminescence, 48 h | Potency, µM (highest dose often 46.1 µM), inactives show top-dose activity, negative = toxicity, usual class: cytotoxic | 360,000 compounds, 2% hits | AID 686971;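 further: potency means the concentration at half of the fitted maximal effect; 0% = DMSO wells and -100% = cell-free medium wells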
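Knockdown cells (IDH1KD HT-1080) received compounds 2 h after plating at 750 cells/well and were kept 48 h at 37 °C in 5% FBS RPMI. A CellTiter-Glo luminescence read gave % activity for curve fitting.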
IL-1B inflam inh: inflammasome signaling inhibition, IL-1 beta readout; THP-1 LPS/ATP IL-1B secretion, AlphaLISA, 16 h; stronger effect = lower value; activity change, % at 57.5 µM; 360,000 compounds, 4.7% hits; in the data active means activity change below about -50%; inconclusive means mostly about -30% to -49%
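Secreted IL-1B measured by AlphaLISA bead assay after 16 h compound exposure of THP-1 cells; compounds (final up to 57.5 uM) added 1 h before LPS (250 ng/mL) and ATP (1.25 mM) stimulation; lower signal means less secretion.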
HT1080NT lethal: kills 2HG-producing HT-1080-NT fibrosarcoma cells. HT-1080-NT fibrosarcoma viability, CellTiter-Glo ATP luminescence, 48 h. Potency, µM (doses to about 46.1 µM), without a hit: at the top dose activity, negative = less viability, hits mostly cytotoxic. 360,000 compounds, 1.6% hits. AID 686970;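 further: NT is the 2HG producing partner of a matched IDH1 knockdown line; potency means the concentration at half of the fitted maximal effect; 0% = DMSO-treated cells and -100% = media-only wells without cells; nearly all actives have a fitted effect of over 55% in size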
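750 cells/well, RPMI + 5% FBS; 2 h settle, compound pin-transfer, 48 h at 37 degrees C. CellTiter-Glo 10 min RT, luminescence. Normalized to DMSO and media-only wells.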
Active calls of the source: *; i = inactive; u = inconclusive; x = no result shown. The list is not random: actives were taken first. Their share in the collection is about 8.8%. Unless noted, the call rests on the fitted dose curve; in most records, active means well fitted curve in the direction sought with a large enough effect; inconclusive means small, poorly fitted or top-dose-only effect, or another doubt; inactive means no such curve, though single readings can be large; an effect the other way counts as inactive or inconclusive. Unless noted, on the % scale 0 is the no-effect control and ±100 the full control effect.

SMILES	KB-3-1 tox	KB-V1 cytotox	HT1080 IDH1KD tx	IL-1B inflam inh	HT1080NT lethal
S=C(Nc1ccc(Cl)c(Cl)c1)N1CCCC1	u	i	-3.0%	-27.9	-2.8%
Cc1ccc(OCC(=O)Nc2cccnc2Cl)cc1C	i	i	15.2%	1.0	15.8%
Cc1cc(C)n2nc(SCc3nnc(SCc4ccccc4C)s3)nc2n1	i	20.6µM*	u	-6.9	-3.3%
O=C(NC1CC1(c1ccccc1)c1ccccc1)c1ccccc1 (configuration not stated)	u	16.4µM*	13.0%	-16.9	7.8%
Cc1cccc(NC(=O)c2nc[nH]c2C(=O)N[C@@H](Cc2ccccc2)C(=O)OC(C)(C)C)c1	u	u	u	-57.7*	u
Cc1ccccc1Nc1nc(N)nc(CN(C)c2ccccc2)n1	i	u	-8.9%	2.6	-3.3%
Nc1c(C(=O)NCc2cccs2)nnn1CC(=O)Nc1cccc(F)c1	i	i	x	x	x
CCN=C1SC(C(=O)Nc2cccc(Br)c2)CC(=O)N1CC (configuration not stated)	i	i	-0.6%	2.4	4.5%
COc1ccccc1C1=NNC(=Nc2cccc(S(=O)(=O)N(C)C)c2)SC1	u	u	u	-72.0*	u
COC(=O)COc1ccc(S(=O)(=O)N2CCCCC2)cc1[N+](=O)[O-]	i	i	9.0%	-17.5	15.5%
C=C1C(=O)[C@]23C[C@H]1CC[C@H]2[C@]1(C)[C@@H](OC(C)=O)CC[C@@](C)(C(=O)O)[C@H]1C[C@@H]3O	u	i	5.8µM*	-78.3*	6.51µM*
O=C1c2ccccc2C(c2nnnn2-c2ccc3c(c2)OCCO3)N1C1CC1 (configuration not stated)	i	i	7.2%	2.2	1.6%
COc1ccc(CNC(=S)Nc2ccc3nc(N4CCOCC4)cc(C)c3c2)cc1	i	i	-10.7%	0.0	-3.6%
CC(=O)OCCCNc1cc(SCc2ccco2)c2nonc2c1[N+](=O)[O-]	i	i	-20.1%	-103.4*	-3.1%
CS(=O)(=O)c1ccc(N)c(SSc2cc(S(C)(=O)=O)ccc2N)c1	i	i	-4.2%	-95.2*	-5.3%
COc1cc(CNc2ccc(N3CCCCC3)cc2)ccc1OCC(=O)NC(C)(C)C	u	u	-6.2%	-19.6	-5.6%
CCS(=O)(=O)c1nc(S(=O)(=O)c2ccc(C)cc2)c(N2CCCC(C)C2)s1 (configuration not stated)	i	i	-15.5%	u	-18.6%
C/C=C/COC(=O)c1[nH]c2c(c1C)C(=O)CC(c1ccco1)C2 (configuration not stated)	i	i	0.651µM*	65.1	1.03µM*
CC1(C)CC(=O)c2c(O)c(-c3ccccc3)c(=O)n(-c3ccccc3)c2C1	i	13µM*	1.8%	12.0	4.1%
Cc1ccc(C(=O)NC2(C(F)(F)F)NC(=O)N(c3ccc(Cl)cc3)C2=O)cc1 (configuration not stated)	i	i	-25.4%	-60.5*	-18.2%
CCOC(=O)c1[nH]c(C)c(C(=O)/C=C/c2ccc(C(=O)O)cc2)c1C	i	i	u	-12.6	-2.1%
COc1ccc(C(=O)N2CCN(Cc3ccccc3)CC2)cc1[N+](=O)[O-]	i	i	-3.1%	-5.9	1.1%
Cc1oc2ncnc(N3CCCCC3)c2c1C(=O)NCC1CCN(Cc2ccccc2F)CC1	i	i	x	x	x
CCNc1nc(N)c(C(=C(C#N)C#N)c2ccccc2)s1	i	i	-23.5%	-74.7*	-15.1%
N#CC1=C(N)N2C(=C(C#N)C1c1cccc(Br)c1)Nc1ccccc12 (configuration not stated)	u	5.8µM*	u	-118.6*	u
SMILES	KB-3-1 tox	KB-V1 cytotox	HT1080 IDH1KD tx	IL-1B inflam inh	HT1080NT lethal
CCOc1ccc(/C=N/NC(=O)c2ccccc2O)cc1CN1CC2CC(C1)c1cccc(=O)n1C2 (configuration not stated)	i	u	u	6.3	0.0%
O=C1/C(=C\c2ccc(O)c(O)c2)SC(=S)N1Cc1ccccc1	u	u	u	-87.4*	u
C=C1CCc2c([nH]c3ccc(OCC(C)C)cc23)C1=O	u	u	13µM*	-98.8*	7.31µM*
C/C(=C\c1ccccc1)CN1CCN(C)CC1	i	i	-10.2%	28.5	-17.6%
O=C(NCc1ccco1)C1CC(c2ccc(C(F)(F)F)cc2)=NO1 (configuration not stated)	u	u	u	9.7	u
N#CC1=C(N)NC(SCc2ccc(Br)cc2)=C(C#N)C12CCCCC2	i	u	1.4%	-10.0	1.6%
COc1cccc(CN(C)C(=O)c2ccc(OCC(=O)Nc3cccc(C(F)(F)F)c3)c(OC)c2)c1	u	4.11µM*	u	-62.3*	u
Cc1ccc(S(=O)(=O)CCC(=O)OCC(=O)NC(C)c2ccccc2)cc1 (configuration not stated)	i	i	-0.8%	22.7	0.6%
O=c1[nH][nH]c2c1[C@H](CCc1cccc(Cl)c1)O[C@H](C1CCCC1)C2	i	i	7.31µM*	-19.9	u
CC(C)(O)C#Cc1ccc(N2C(c3ccsc3)=Cc3ccc(F)cc3C2c2c[nH]c3ccccc23)cc1 (configuration not stated)	u	u	0.0%	-26.1	6.1%
CC1CC(=O)N(CC(=O)NCc2ccc3c(c2)OCO3)c2ccccc2S1 (configuration not stated)	i	20.6µM*	-6.0%	0.0	-1.0%
O=C1c2ccccc2NC(c2ccc(-c3cccc([N+](=O)[O-])c3)o2)N1O (configuration not stated)	u	2.31µM*	u	22.7	-19.2%
COC(=O)Cc1ccc(OC2(C)CCN(Cc3ccccc3OC(F)F)C2)cc1 (configuration not stated)	i	i	0.0%	-54.0*	0.1%
COC(=O)[C@@H]1[C@H]2SC(C)(C)[C@H](C(=O)OC)N2C(=O)N1Cc1cc2ccccc2n1S(=O)(=O)c1ccccc1	i	i	x	x	x
C=CCOC(=O)C1=C(C)NC(SCC(=O)OCC)=C(C#N)C1c1ccc(O)c(OC)c1 (configuration not stated)	i	i	3.0%	17.1	3.1%
O=C(NCCCc1nc2ccccc2n1Cc1ccccc1Cl)c1ccco1	i	u	x	x	x
O=C(c1ccc(Cl)cc1)N1N=CCC1(O)c1ccc(Cl)cc1 (configuration not stated)	i	i	-4.9%	55.8	-1.8%
c1csc(-c2nnc(Cc3cccc4ccccc34)o2)c1	i	14.6µM*	u	16.7	-16.4%
